# Compound activity deposited in PubChem by National Center for Advancing Translational Sciences (NCATS).
# Shown are actives, neighbours in structure and some others; about 19% of the full set was active somewhere.
# HT1080 IDH1KD tx: qHTS for induction of synthetic lethality in tumor cells producing 2HG: qHTS for the HT-1080-IDH1KD cell line; HT-1080 IDH1 knockdown viability, ATP luminescence, 48 h; Potency, µM (doses to about 46.1 µM), for inactives: at the top dose activity, negative = toxicity, usual class: cytotoxic; actives 2% (n = 360,000); AID 686971, 2013;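 further: potency means the concentration at half of the fitted maximal effect; 0% = DMSO wells and -100% = cell-free medium wells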
#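 HT-1080-IDH1KD cells (IDH1 knocked down), 750/well in RPMI with 5% FBS, treated with compound 48 h at 37 degrees C. Viability by CellTiter-Glo luminescence, normalised to DMSO and no-cell wells; concentration-response curves classed.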
# HT1080NT lethal: qHTS for induction of synthetic lethality in tumor cells producing 2HG: qHTS for the HT-1080-NT fibrosarcoma cell line. actives 1.6% (n = 360,000). Potency, µM (top dose mostly 46.1 µM), for the others: at the top dose activity, negative = less viability, most hits filed as cytotoxic. HT-1080-NT fibrosarcoma viability, CellTiter-Glo ATP luminescence, 48 h;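 further: NT is the 2HG producing partner of a matched IDH1 knockdown line; potency means the concentration at half of the fitted maximal effect; 0% = DMSO-treated cells and -100% = media-only wells without cells; nearly all actives have a fitted effect of over 55% in size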
#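 Luminescent CellTiter-Glo readout after 48 hours of compound exposure at 37 degrees C defined viability of HT-1080-NT cells. Activity was normalized to DMSO wells and cell-free media wells; concentration-response curves were fitted and assigned curve classes.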
# DT40 TDP1 CPT: qHTS for Inhibitors of human tyrosyl-DNA phosphodiesterase 1 (TDP1): qHTS in cells in presence of CPT; chicken DT40 Tdp1-/-;hTDP1 cells + 20 nM CPT, ATP luminescence, 48 h; Potency, µM (titrated, usually from 46.2 µM), for inactives: top-dose activity change, negative = growth inhibition, most hits filed as inhibitors; actives 12% (n = 420,000); AID 686979, 2013; further: potency means the concentration at half of the fitted maximal effect; nearly all actives have a fitted effect of over 55% in size
#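 Cell growth measured by CellTiter-Glo luminescence after a minimum 48 h, 37 C compound exposure with 20 nM CPT in Tdp1-knockout DT40 cells stably expressing hTDP1, seeded 400/well; qHTS titration format.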
# uPA surface inh: qHTS for Inhibitors of Cell Surface uPA Generation; cell surface uPA generation assay, qHTS; Potency, µM (titrated, usually from 38.3 µM), without a hit: at the highest dose activity change, negative = inhibition, actives largely listed as inhibitors; actives 0.31% (n = 330,000); AID 540303, 2011; active means well fitted inhibition curve with a large enough effect; inconclusive means small, poorly fitted or top-dose-only effect; inactive means no such curve, though single readings can be large or run the other way; tested in mouse RAW 264.7 cells; further: potency means the concentration at half of the fitted maximal effect; nearly all actives have a fitted effect of over 55% in size
# TDP1 cell noCPT: qHTS for Inhibitors of human tyrosyl-DNA phosphodiesterase 1 (TDP1): qHTS in cells in absence of CPT. DT40 Tdp1-/- hTDP1 cells, no CPT, ATP luminescence, 48 h. Potency, µM (doses to about 46.2 µM), for the others: at the top dose activity change, negative = growth inhibition, usual class: inhibitors. actives 15% (n = 420,000); further: potency means the concentration at half of the fitted maximal effect; nearly all actives have a fitted effect of over 55% in size
#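 No-CPT arm: Tdp1-/-;hTDP1 DT40 cells (400/well) plus compounds, incubated ≥48 hr at 37 °C. Readout CellTiter-Glo luminescence.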
# IL1B secr inh: qHTS for Inhibitors of Inflammasome Signaling: IL-1-beta AlphaLISA Primary Screen. THP-1 LPS/ATP IL-1B secretion, AlphaLISA, 16 h; stronger effect = lower value. activity change, % at 57.5 µM. actives 4.7% (n = 360,000). AID 743279, 2014; in the data active means activity change below about -50%; inconclusive means mostly about -30% to -49%
#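 THP-1 cells pretreated 1 hr with compounds (up to 57.5 uM final), then stimulated with LPS (250 ng/mL final) plus ATP (1.25 mM final); secreted IL-1B measured by AlphaLISA after 16 hr, decreased signal indicating inhibition.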
# * = called active by the depositor; ? = inconclusive; / = no result shown. Unless noted, the call rests on the fitted dose curve; in most records, active means well fitted curve in the direction sought with a large enough effect; inconclusive means small, poorly fitted or top-dose-only effect, or another doubt; inactive means no such curve, though single readings can be large; an effect the other way counts as inactive or inconclusive. Unless noted, on the % scale 0 is the no-effect control and ±100 the full control effect.
SMILES,HT1080 IDH1KD tx,HT1080NT lethal,DT40 TDP1 CPT,uPA surface inh,TDP1 cell noCPT,IL1B secr inh
CCC(C)[C@H]1CNC(=O)C(=O)N1CCc1cccc2ccccc12 (some centres not stated),-13%,0%,-7%,/,-12%,/
CC(C)(Oc1ccc(Cl)cc1)C(=O)Nc1ccc(S(=O)(=O)Nc2ncccn2)cc1,17%,7%,0%,-2%,-22%,-2
Cc1ccc(S(=O)(=O)NC(=O)C2(C)CCN2C(=O)CCc2ccc(Cl)cc2Cl)nc1 (configuration not stated),18%,11%,-4%,/,-6%,-5
N#CCc1c(C#N)c(N)nc(N2CCN(Cc3ccc4c(c3)OCO4)CC2)c1C#N,-18%,-3%,?,1%,12µM*,-28
COc1ccc(S(=O)(=O)N2CCCC2CNC(=O)C(=O)NCc2ccccc2Cl)cc1 (configuration not stated),-22%,-20%,?,-5%,23µM*,-18
COc1ccc(CC(N)c2csc(Nc3cc(NCc4ccco4)ncn3)n2)cc1 (configuration not stated),?,?,?,/,13µM*,-51*
Cc1ccccc1C(=O)N1CCC(C(=O)NN2C(=O)NC3(CCC(C)CC3)C2=O)CC1 (configuration not stated),12%,13%,-14%,-8%,-7%,18
COc1ccccc1/C=N/NC(=O)c1ccc(=O)n(C)c1,-3%,-2%,-1%,4%,-10%,14
O=S(=O)(Nc1cccc(-c2ccc(N3CCCCC3)nn2)c1)c1cccc(F)c1,/,/,-24%,/,-29%,/
COc1ccc(SCCN2CC[C@@H](NC(=O)OCc3ccccc3)CCC2=O)cc1,-12%,-12%,?,2%,?,-2
CCOc1ccccc1N1CCN(C(=O)c2ccccc2OCc2c(C)noc2C)CC1,-6%,-5%,-21%,?,-23%,-15
COc1ccc(CC(N)c2csc(Nc3ncccn3)n2)cc1 (configuration not stated),?,-30%,4.6µM*,/,6.5µM*,-29
CCN(CCO)Cc1csc2ccc(C(C)(C)C)cc12,7%,-1%,?,2%,?,-57*
N#Cc1ccsc1NC(=O)CN1CCN(c2ccccc2)CC1,4%,1%,10%,3%,-29%,34
COc1ccc(C(=O)OCC(=O)NCc2ccc3c(c2)OCO3)cc1S(=O)(=O)N1CCOCC1,5%,13%,-17%,2%,-10%,-2
O=C(Nc1ccc(S(=O)(=O)N2CCOCC2)cc1)c1ccc(Cl)cc1,-1%,-13%,21µM*,-11%,21µM*,-6
Cc1nc(N2CCCC2)ncc1C(=O)Nc1ccccc1,/,/,-28%,/,-10%,/
COC(=O)c1ccc2nc(-c3ccc(Cl)cc3)c(Cc3ccsc3)n2c1,17%,13%,?,/,12µM*,33
CCCCNC(=O)C1(C)CCN1C(=O)Cc1cccc2ccccc12 (configuration not stated),7%,19%,?,/,?,14
COc1cc(CNC(=O)Nc2nc(C(N)Cc3ccc(C(F)(F)F)cc3)cs2)cc(OC)c1OC (configuration not stated),?,?,13µM*,/,12µM*,-59*
COc1ccc(NC(=O)C2CCN(c3nc(-c4ccc(OC)c(OC)c4)no3)CC2)cc1Cl,/,/,4.1µM*,/,?,/
CCOc1cccc(C2c3[nH]c4ccccc4c3CCN2C(=O)CSCc2ccc(F)cc2)c1 (configuration not stated),/,/,18µM*,/,26µM*,/
Brc1ccc(Nc2c3c(nc4nncn24)CCC3)cc1,/,/,?,/,18µM*,/
O=C(CCn1c(=O)c2ccccc2n(CC(=O)Nc2ccc(F)cc2)c1=O)NCCc1ccccc1,/,/,-8%,/,-18%,/
CCC(C)NC(=O)c1c(-c2ccccc2)c(-c2ccccc2)nn(C)c1=O (configuration not stated),/,/,-7%,/,-4%,/
SMILES,HT1080 IDH1KD tx,HT1080NT lethal,DT40 TDP1 CPT,uPA surface inh,TDP1 cell noCPT,IL1B secr inh
CN(C)c1ccc(NC(=O)c2cccc([N+](=O)[O-])c2)c2ccccc12,-2%,-5%,-18%,0%,?,-8
O=C(Nc1cccnc1)c1cc(-c2ccc3c(c2)OCO3)on1,6%,-2%,-3%,/,-1%,3
Cc1ccccc1-c1nc(-c2cccnc2)no1,-16%,0%,1%,-3%,-23%,11
Cc1ccccc1CNC(=O)Cc1ccc(NC(=O)N2CCCCc3ccccc32)cc1,/,/,?,/,18µM*,/
COc1ccc(N2CCN(C(=O)c3ccc(Oc4ccc(C(F)(F)F)cn4)cc3)CC2)cc1,-16%,6%,?,/,23µM*,-3
COc1ccc(-c2cc(C(F)(F)F)n3nc(C(=O)O)c(Cl)c3n2)cc1OC,/,/,16%,/,-10%,/
CCN1CCN(c2ccc(N3CCN(S(=O)(=O)c4cc([N+](=O)[O-])ccc4C)CC3)nn2)CC1,5%,1%,?,-1%,?,-10
CC1CCCN(c2nc3c(c(=O)[nH]c(=O)n3C)n2Cc2ccccc2Cl)C1 (configuration not stated),0%,-13%,15µM*,-5%,?,7
FC(F)Oc1ccc(-c2csc(NNC3=NCCCCC3)n2)cc1,?,?,4.6µM*,-4%,15µM*,-93*
CCC(Sc1ccc(Cl)cc1)C(=O)Nc1nnc(-c2cccc([N+](=O)[O-])c2)s1 (configuration not stated),4%,14%,?,4%,13µM*,30
Cc1ccc(S(=O)(=O)/N=C(\N)Nc2nc(C)c3cc(C)c(C)cc3n2)cc1,7%,14%,23µM*,/,?,-2
O=C(NNC(=S)Nc1ccc(F)cc1)c1cccc([N+](=O)[O-])c1,4%,16%,-8%,4%,-3%,-16
CCOC(=O)C1(Cc2ccc(Cl)cc2)CCN(CCCn2cccn2)CC1,-11%,-18%,?,-2%,21µM*,-58*
O=C(NCC1CCCO1)c1cc([N+](=O)[O-])ccc1N1CCC(Cc2ccccc2)CC1 (configuration not stated),-27%,-6%,?,-13%,23µM*,-12
